Rows were chosen to be rich in hits. Some 3.5% of all compounds tested hit in one or more screens of this group.
Anthrax LF prot: inhibitors of Bacillus anthracis lethal factor protease; P15917; multiplex microsphere protease cleavage assay, LF; inhibition, % at 10 µM; 360,000 tested, 0.12% active; AID 588501; also: plate controls were buffer without enzyme for full effect and enzyme alone for no effect
Target sequence (P15917 whole entry, looked up): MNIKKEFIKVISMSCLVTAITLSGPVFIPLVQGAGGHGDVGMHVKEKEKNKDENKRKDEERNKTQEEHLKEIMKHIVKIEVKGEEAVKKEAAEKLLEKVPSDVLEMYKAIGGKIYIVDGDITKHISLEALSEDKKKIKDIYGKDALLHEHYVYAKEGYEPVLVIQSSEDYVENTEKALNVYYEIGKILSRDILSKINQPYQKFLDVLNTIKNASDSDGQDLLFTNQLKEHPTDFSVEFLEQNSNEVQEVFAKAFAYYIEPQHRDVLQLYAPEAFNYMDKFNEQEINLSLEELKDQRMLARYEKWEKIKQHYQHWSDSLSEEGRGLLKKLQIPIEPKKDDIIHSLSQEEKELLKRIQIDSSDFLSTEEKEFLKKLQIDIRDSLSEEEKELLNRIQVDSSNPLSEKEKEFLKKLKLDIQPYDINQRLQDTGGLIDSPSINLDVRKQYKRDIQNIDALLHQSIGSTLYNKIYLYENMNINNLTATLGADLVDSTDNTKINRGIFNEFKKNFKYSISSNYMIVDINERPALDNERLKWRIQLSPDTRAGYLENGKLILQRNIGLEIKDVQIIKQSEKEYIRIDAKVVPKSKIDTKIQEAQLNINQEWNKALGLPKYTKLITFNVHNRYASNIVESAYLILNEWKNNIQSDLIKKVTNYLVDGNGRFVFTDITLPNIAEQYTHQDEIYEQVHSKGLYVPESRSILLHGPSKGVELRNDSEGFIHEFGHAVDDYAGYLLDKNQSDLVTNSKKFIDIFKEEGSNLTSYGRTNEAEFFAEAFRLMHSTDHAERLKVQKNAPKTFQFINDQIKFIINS
BoNT F protease: blocks Botulinum neurotoxin F light chain protease | Multiplex microsphere protease cleavage assay, flow cytometry | inhibition, % at 10 µM | 360,000 tested, 0.22% active | AID 588497; in the data active = inhibition above about 35%, passing the limit was not always enough; inconclusive = no clear call, values can overlap the other calls; also: plate controls were buffer without enzyme for full effect and enzyme alone for no effect
Autofluor counter: counter-screen for toxin protease inhibitors: compound fluorescence; compound autofluorescence counterscreen, microsphere flow cytometry; hits give high values; fluorescence intensity (test concentration not listed); 360,000 tested, 3.1% active; in the data active = fluorescence intensity above about 16000; inconclusive = no clear call, values can overlap the other calls
BH1578 lux ind: inducers of Vibrio cholerae quorum light production without autoinducers; V. cholerae BH1578 lux reporter, luminescence, 6 h; AID 588436; 350,000 tested, 0.16% active; activation, % at 18.7 µM; in the data active = activation mostly above about 9.7%, no sharp cut-off; inconclusive = no clear call, values can overlap the other calls; inactive = mostly below about 3.7%
BoNT A protease: BoNT A light chain protease inhibition. inhibition, % at 10 µM. 360,000 tested, 0.17% active. multiplex microsphere protease substrate cleavage, flow cytometry. AID 588499; also: plate controls were buffer without enzyme for full effect and enzyme alone for no effect
Active calls of the source: *; i = inactive; u = inconclusive; x = not tested or not shown; + = active, no number. Rule as the data show it, unless noted: active = inhibition above about 30%; inconclusive = no clear call, values can overlap the other calls; inactive = below that.

SMILES | Anthrax LF prot | BoNT F protease | Autofluor counter | BH1578 lux ind | BoNT A protease
CCOc1cc(OCC)cc(C(=O)N2CCC[C@@H]2C(=O)N2CCC[C@H]2C(=O)NCc2ccncc2)c1 | 1.3 | -8.3 | 5899 | x | -0.3
Cc1ccc(S(=O)(=O)Nc2ccc3c(c2)C(=O)N([C@H](C)CO)C[C@H](C)[C@@H](CN(C)Cc2ccccc2)O3)cc1 | 0.2 | 1.1 | 4081 | 1.9 | 0.1
CCOC(=O)Nc1sc2c(c1C(=O)OCC)CCC2 | -16.9 | -2.6 | 9758 | x | -0.7
COc1ccc(NC(=O)CSc2nnc(-c3cc(C)[nH]n3)n2N)cc1 | 0.0 | 10.0 | 5828 | -0.3 | 1.1
FC(F)(F)c1nc2nccnc2[nH]1 | 2.3 | -2.2 | 3814 | 3.1 | 0.0
CC(=O)c1ccc(OCCCC(=O)NC2=NCCS2)cc1 | -2.9 | -7.4 | 23568* | i | u
COC(=O)c1ccc(-c2n[nH]c(=O)c3ccccc23)cc1 | -0.7 | 2.5 | 19671* | i | u
Cc1ccc(-c2csc3ncnc(Sc4nnc(CN5CCCCCC5=O)o4)c23)cc1 | -3.6 | -0.8 | 16668* | i | 0.0
O=C(O)CCc1ccc(-c2ccc(Cl)cc2)o1 | 1.7 | 3.6 | 4560 | 1.2 | 0.1
O=C(CC(C(=O)N1CCc2ccccc21)n1ccnc1)NCc1ccccc1 (configuration not stated) | -5.2 | 8.8 | 18019* | i | 9.5
CC(C)[C@@H](CO)NC(=O)[C@H]1O[C@@H](n2cnc3c(N)ncnc32)[C@H](O)[C@@H]1O | -2.4 | 1.4 | 4410 | x | 1.2
CC(=O)O[C@H]1C[C@@]2(C)[C@@H](C[C@@H](O)[C@H]3[C@@]4(C)CC[C@@H](O)[C@@H](C)[C@@H]4CC[C@@]32C)/C1=C(\CCC=C(C)C)C(=O)O | -1.7 | 3.9 | 6028 | -3.0 | 0.6
COc1ccc2c(c1)CCC1C2=NN(/C(C)=C/C(C)=O)C1c1cccc(F)c1 (configuration not stated) | 6.2 | 24.2 | 62503* | -0.4 | -25.2
CN(C)c1ccc(CNn2cnnc2SCc2ccc(F)cc2)cc1 | -1.0 | -0.7 | 10764 | 6.2 | 1.1
C#CCn1c(O)c(N=NC(=O)CNC(=O)c2cccnc2)c2ccccc21 | -0.3 | -4.8 | 4643 | -2.5 | -0.9
O=C(NCn1cnccc1=O)c1ccccc1 | -4.2 | -0.1 | 23239* | i | -0.5
CN1CCc2[nH]c3ccc(C(=O)NN)cc3c2C1 | -1.5 | -2.5 | 20838* | i | 4.0
O=C(O)/C(=N/NC(=O)c1ccc(Cl)cc1)c1ccccc1 | 30.7* | u | 4073 | -0.6 | u
COc1cccc(C(=O)N2CCN(S(C)(=O)=O)CC2)c1 | -4.9 | -0.1 | 23027* | i | -0.6
CCSc1nnc(NC(=O)c2cccnc2)s1 | -4.7 | 13.1 | 19138* | -2.2 | 9.8
CN(C(=O)c1ccccc1C(=O)OCC(=O)c1ccc(Br)cc1)c1ccccc1 | -2.3 | -8.2 | u | i | -4.5
COc1ccc(-n2c(COc3ccc(Cl)cc3)nnc2SCc2ccc(C#N)cc2)cc1 | -3.0 | -2.7 | 7650 | i | -0.9
Cc1cc(NC(=O)CN2CCN(c3ccccc3O)CC2)no1 | -3.0 | -4.8 | 17083* | 3.6 | -2.1
O=C(CSc1nc(=O)n2ccccc2n1)NCc1ccccc1Cl | 0.2 | -17.0 | 7964 | i | -7.6
O=C(O)c1cccc(NS(=O)(=O)c2cccc3nsnc23)c1 | -11.3 | 10.0 | 19434* | -0.2 | 7.3
SMILES | Anthrax LF prot | BoNT F protease | Autofluor counter | BH1578 lux ind | BoNT A protease
O=C(COc1ccc(Br)cc1)Nc1ccc(-c2nnc(-c3ccco3)o2)cc1 | 1.1 | -7.6 | 21839* | -2.4 | -7.3
CCn1c(COc2cccc(C)c2)nnc1SCC(=O)CC(=O)Nc1ccccc1OC | u | -6.4 | u | -0.4 | 0.0
CCOc1ccccc1NC(=O)c1cc(Cl)ccc1NC(=O)c1ccco1 | -12.1 | 10.9 | 17027* | -0.2 | 8.2
COC(=O)c1cn(C(=O)c2ccccc2F)nc1N | 1.0 | 5.9 | 21604* | -0.2 | 3.7
COc1ccc(Cn2c(CCC(=O)NCc3ccco3)nc3cccnc32)cc1 | -0.6 | -2.3 | 22452* | -0.4 | 2.1
CCOC(=O)c1ccc2c(c1)nc(-c1ccccn1)n2CC | 17.7 | -12.2 | 3805 | -1.4 | -0.7
CC(C)n1ncc2c(C(=O)NCCc3ccc(S(N)(=O)=O)cc3)cc(C3CC3)nc21 | x | x | x | -0.6 | x
O=C(NC1CCCCC1)C(=O)c1c(-c2ccccc2)[nH]c2ccccc12 | -8.2 | -12.1 | 5837 | + | -0.3
COc1ccc(OC)c(C2C3=C(COC3=O)Nc3cc4c(cc32)OCO4)c1 (configuration not stated) | -9.4 | 6.6 | 19754* | -4.6 | 5.5
O=C(N1CCOCC1)N1CCN(C(c2ccccc2)c2ccccc2)CC1 | -5.3 | 0.9 | 21654* | -0.2 | 1.0
CCC(=O)Nc1nc(NCc2ccccc2OC)n(-c2ccccc2)n1 | 4.1 | u | 4169 | -0.5 | -13.0
Cc1ccc(Nc2nc(C(=O)NCc3ccco3)cs2)cc1 | -2.4 | -5.0 | 21266* | -2.0 | -5.2
CCc1nc(-c2cc3ccc(C)cc3[nH]c2=O)no1 | 1.8 | -0.6 | 9970 | -0.4 | -0.4
C/C(=N\NC(=O)Cc1ccc(Cl)cc1)c1ccc(F)cc1 | -0.2 | 35.2* | 4072 | i | 0.9
COC(=O)C(Cc1ccccc1)NCC(=O)Nc1cccc(Cl)c1C (configuration not stated) | -13.6 | -17.7 | 3860 | i | -3.2
NS(=O)(=O)c1ccc(CNC(=S)Nc2ccc(Cl)c(Cl)c2)cc1 | -4.2 | -1.2 | 4819 | i | -1.2
CCNC(=O)n1nccc1C(C)Oc1ccc(Cl)cc1 (configuration not stated) | -1.9 | -1.5 | 21790* | -0.2 | 0.1
COc1cc(F)c(S(=O)(=O)N2CCOc3ccccc32)cc1OC | 5.7 | -1.3 | 2937 | i | 0.1
COCCn1c(N)c(N(Cc2ccccc2)C(=O)c2ccc(-c3ccc(Cl)cc3)o2)c(=O)[nH]c1=O | -0.2 | 1.8 | 5437 | i | -6.2
O=C(c1ccc(C(=O)N2CCCCCC2)cc1)N1CCCCCC1 | -5.7 | -3.1 | 3856 | i | 0.2
COc1ccc(C(=O)CC2OC(=O)c3ccccc32)cc1OC (configuration not stated) | -1.5 | -0.3 | 21822* | 1.2 | u
COc1ccc(N2CCN(C3CC(=O)NC3=O)CC2)cc1 (configuration not stated) | -4.6 | -9.5 | 24614* | i | u
COc1cccc(CNCCSc2nnnn2C)c1OC | -2.5 | -5.8 | 22850* | -0.2 | -1.7
CCOc1ccc(-c2c[n+](=O)c3c(n2[O-])CCCC3)c(OCC)c1 | -0.1 | -5.7 | 19889* | i | -0.9
COc1ccc(NC(=O)c2ccco2)cc1NC(=O)c1ccco1 | -7.2 | -1.9 | 9627 | x | -0.5
CCOc1ccccc1-c1nn2c(Cc3ccccc3)nnc2s1 | -3.2 | -17.2 | 19404* | 0.7 | -13.7

Screening results deposited in PubChem BioAssay by several laboratories.
